Screening data deposited in PubChem BioAssay by several laboratories.
CYP2C19 inh = inhibitors of human CYP2C19; P33261; CYP2C19 Supersomes, luciferin-H EGE luminescence, 30 min; inhibition, % at 5 µM; 96,000 compounds, 21% hits; AID 778;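 active = CYP2C19 inhibition above a set limit at 5 µM in the primary screen, cut at about 50% in these data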;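 note: plate controls were negative control wells for no effect and 2.5 mM tranylcypromine positive control for full effect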
Target sequence (P33261 whole entry, looked up): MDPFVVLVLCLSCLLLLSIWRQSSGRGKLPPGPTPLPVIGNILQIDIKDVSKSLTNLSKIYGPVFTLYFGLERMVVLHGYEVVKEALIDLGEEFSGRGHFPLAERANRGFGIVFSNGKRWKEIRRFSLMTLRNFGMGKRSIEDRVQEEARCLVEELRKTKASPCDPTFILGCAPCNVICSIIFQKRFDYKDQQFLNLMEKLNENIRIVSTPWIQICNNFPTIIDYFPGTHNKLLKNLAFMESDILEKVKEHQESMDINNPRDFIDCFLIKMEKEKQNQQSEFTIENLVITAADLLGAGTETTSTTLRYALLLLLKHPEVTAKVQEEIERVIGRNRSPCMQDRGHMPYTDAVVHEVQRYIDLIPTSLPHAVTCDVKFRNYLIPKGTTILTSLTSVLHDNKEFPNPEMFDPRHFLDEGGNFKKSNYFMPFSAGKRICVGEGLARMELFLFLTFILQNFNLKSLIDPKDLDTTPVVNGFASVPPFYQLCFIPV
CYP2C9 inhib = blocks human cytochrome P450 2C9; inhibition, % at 5 µM; 96,000 compounds, 20% hits; CYP2C9 Supersomes, luciferin-H conversion, luminescence; AID 777;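 active = blocking of liver enzyme CYP2C9 beyond about 50% at 5 µM, limit read from the data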
CYP2C19 activ = cytochrome P450 2C19 (human) activation. P33261. AID 1025. 96,000 tested, under 10 active. recombinant CYP2C19, luciferin-H EGE luminescence; hits give high values; 0 = fully inhibited enzyme, 1 = untreated enzyme. activation factor at 5 µM;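 active = activation factor of at least 2 at 5 µM in the primary screen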;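 note: 0 = wells with 2.5 mM tranylcypromine and 1 = vehicle-only wells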
CYP2C9 act = activators of human CYP2C9; recombinant CYP2C9, luciferin-H conversion, luminescence; hits give high values; factor 1 = untreated enzyme, 0 = blocked; activation factor at 5 µM; 96,000 compounds, 1.4% hits; AID 1024;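 active = activation factor of 2 or more for CYP2C9 at a 5 µM dose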;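 note: 0 = sulfaphenazole-blocked wells and 1 = vehicle-only wells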
Measles CPE = protection of cells from measles virus; Measles virus-infected cells, CPE protection, absorbance; protection (pct of control), % at 4 µM; 140,000 compounds, 1.5% hits; in the data active = protection mostly above about 24%, no sharp cut-off; inactive = mostly below about 26%
Active calls of the source: *; · = not tested or not shown. Compounds with a hit are over-represented: about 22% of the library has one in this group of screens.

SMILES	CYP2C19 inh	CYP2C9 inhib	CYP2C19 activ	CYP2C9 act	Measles CPE
O=C(Nc1ccc(Cl)cc1)Nc1nnc(Cc2ccc([N+](=O)[O-])cc2)s1	·	·	·	·	12.3
Cc1ccc(/C(N)=N/OC(=O)c2cc(-c3ccccc3)nc3ccccc23)cc1	13.1	54.0*	0.9	0.5	2.4
COc1ccc(OC)c(CCNC(=O)C2CCN(c3nnc(-n4cccc4)s3)CC2)c1	92.7*	65.4*	0.1	0.3	2.0
CCCn1c(C)cc(C(=O)COc2ncnc3sccc23)c1C	-3.8	16.9	1	0.8	0.9
CC(=O)c1c(C(C)=O)c(C)n(-c2ccc(C)c(NC(=O)c3ccccc3Cl)c2)c1C	13.1	42.7	0.9	0.6	16.8
COC1(c2ccccc2)NC(=S)NN=C1c1ccccc1 (configuration not stated)	47.5	81.7*	0.5	0.2	3.4
COc1ccc(-n2c(C)nnc2SCC(=O)N2C(C)CCCC2C)cc1 (configuration not stated)	-1.0	5.6	1	0.9	8.6
CSc1ccccc1NC(=O)COc1ccc(S(=O)(=O)N2CCCC2)cc1	14.4	79.5*	0.9	0.2	8.8
CCCN=Cc1c(CCC)[nH]n(-c2nc3ccccc3s2)c1=O	13.4	19.0	0.9	0.8	2.9
CCN(CCO)C(=O)C(c1ccccc1)c1ccccc1	21.7	17.3	0.8	0.8	2.7
O=C(c1ccco1)N1CCN(C(=O)c2ccccc2Oc2ccccc2)CC1	·	·	·	·	13.1
COc1ccc(S(=O)(=O)N(CC(=O)Nc2ccc(S(=O)(=O)N3CCOCC3)cc2)Cc2ccc(F)cc2)cc1	·	·	·	·	36.1
CCOc1cc(Br)ccc1S(=O)(=O)N1CC(C)OC(C)C1 (configuration not stated)	11.4	11.8	0.9	0.9	20.2
O=C(Nc1cccc(C(F)(F)F)c1)c1cc2c(=O)c3ccccc3oc2nc1C(F)(F)F	3.9	14.7	1	0.9	10.3
Cc1ccc(NC(=O)c2ccc(OC(=O)c3ccco3)cc2)cc1	9.7	-9.8	0.9	1.1	15.8
O=C(N1CCN(CCO)CC1)N1c2ccccc2C=Cc2ccccc21	-0.9	8.7	1	0.9	6.2
O=C(CSc1nc2ccccc2c(=O)n1Cc1ccco1)N1CCCCCC1	57.8*	94.6*	0.4	0.1	45.2*
Cn1c(/C=C/N2CCOCC2)c(C(=O)c2ccc(Br)cc2)c(=O)n(C)c1=O	16.8	-24.4	0.8	1.2	29.1
CCN(CC)C(=O)COc1ccc(Br)cc1Cl	81.7*	25.7	0.2	0.7	5.8
COc1ccccc1CC(=O)Nc1cccc(C(=O)NN2C(=O)c3ccccc3C2=O)c1	·	·	·	·	12.9
COc1ccc(Nc2nc(N)nc(COc3ccc(OC)cc3)n2)cc1	-9.9	-1.9	1.1	1	13.1
O=C(Nc1nnc(COc2ccc(Cl)cc2)s1)c1cccs1	22.0	54.6*	0.8	0.5	2.8
COC(=O)C1CCN(c2nc3ccccc3nc2C(C#N)C(=O)OCC(C)C)CC1 (configuration not stated)	34.5	47.8	0.7	0.5	4.0
CC(C)(C)c1ccc(-c2nnc3sc(-c4ccncc4)nn23)cc1	58.3*	53.4*	0.4	0.5	5.3
CCOC(=O)c1[nH]nc2c1C(=O)N(CC)C2=O	10.2	12.0	0.9	0.9	3.9
SMILES	CYP2C19 inh	CYP2C9 inhib	CYP2C19 activ	CYP2C9 act	Measles CPE
COc1ccc(-c2cc(C(F)(F)F)nc(SCC(=O)NCCN3CCOCC3)n2)cc1OC	·	·	·	·	12.9
Cn1c(SCCCC(=O)c2ccccc2)nnc1-c1ccncc1	67.9*	54.0*	0.3	0.5	7.2
O=C(Cn1c(=O)n(CCCC(=O)NC2CCCC2)c(=O)c2ccccc21)NCCC1=CCCCC1	23.4	68.2*	0.8	0.3	3.2
COc1ccc2c(c1)[nH]c1c(=O)n(Cc3ccccn3)cnc12	44.0	51.0*	0.6	0.5	0.3
Cc1[nH]nc2c1C(CCc1ccccc1)C(C#N)=C(N)O2 (configuration not stated)	74.2*	31.7	0.3	0.7	12.7
C=CCc1cccc2cc(C(=O)N(CC)CC)c(=O)oc12	8.1	-124.0	0.9	2.2*	2.7
COc1ccc2c(=O)c3c(=O)n(Cc4ccco4)c(C4CCCCC4)nc3oc2c1	53.4*	26.4	0.5	0.7	·
CC1CN(C(=O)c2cccc(C(=O)N3CC(C)OC(C)C3)c2)CC(C)O1 (configuration not stated)	8.1	20.4	0.9	0.8	8.9
O=C(c1cccc(F)c1)N1CCN(CC2CC3C=CC2C3)CC1 (configuration not stated)	89.9*	31.8	0.1	0.7	3.1
CC(C)(C)NC(=O)COC(=O)c1cc(F)c(F)cc1Cl	76.9*	1.2	0.2	1	8.6
O=C(Nc1ccc(Cl)c(Cl)c1)C1=Cc2ccccc2OC1	-6.6	-7.7	1.1	1.1	-0.9
O=C(O)c1ccccc1C(=O)NCC(O)COCC1CC=CCC1 (configuration not stated)	92.0*	12.8	0.1	0.9	4.6
CC1CCN(c2cc(C#N)c(C#N)cc2[N+](=O)[O-])CC1	1.3	-26.8	1	1.3	4.3
O=C1C=CC(=O)N1Nc1ccc(Br)cc1	·	·	·	·	2.2
COc1ccc(N2C(=O)C(Cl)=C(NCc3ccccc3)C2=O)cc1	99.4*	95.6*	0	0	9.5
CN(C)S(=O)(=O)c1cccc(-c2nnc(SCc3cc(Cl)cc4c3OCOC4)n2N)c1	43.0	81.8*	0.6	0.2	22.1
COc1cccc(-c2nnc(SCC(=O)N3CCCc4ccccc43)o2)c1	95.0*	36.5	0.1	0.6	0.9
O=C(CN1CCN(c2ccccc2)CC1)Nc1ccc2c(c1)CCC2	·	·	·	·	12.6
CC1=C(C(=O)Nc2cc(-c3cccc(F)c3)[nH]n2)C2(CCCCC2)OC1=O	51.6*	83.1*	0.5	0.2	12.0
O=C(CSc1ncnc2c1oc1ccccc12)NCc1ccco1	17.3	59.8*	0.8	0.4	4.2
O=C(O)CSc1ccccn1	5.2	-1.4	0.9	1	21.0
Cc1cn(C2OC(COC(=O)c3ccccc3)C(O)C2O)c(=O)[nH]c1=O (configuration not stated)	12.5	5.1	0.9	0.9	2.0
CN1CCN(C2=C(Cl)C(=O)N(c3ccc(Cl)c(Cl)c3)C2=O)CC1	78.9*	37.7	0.2	0.6	12.1
CN(NC(=O)c1ccc(Cl)cc1)c1cccc(Cl)n1	55.5*	-21.7	0.4	1.2	12.0
O=C(Nc1ccc2c(c1)OC1(CCCC1)O2)C1CC1	88.2*	63.9*	0.1	0.4	10.6
Cc1ccc(CC2SC(=O)NC2=O)cc1Cl (configuration not stated)	·	·	·	·	10.2
O=C1CSC(=S)N1Cc1cccnc1	52.9*	76.5*	0.5	0.2	6.2
